Growth data for 40 compounds are collected here from PubChem BioAssay (NCI).

Molecules are shown by their SMILES. About 83,000 compounds went through this panel and 20% of them were active in at least one assay; those are over-represented in the sample as a whole.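 Testing used 96-well plates and a 48-hour single-concentration exposure. Example: -40 means 40% of the starting cells died.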 Unmarked numbers belong to inactive results. The source made the active and inactive calls.

The experiment concerns RPMI-8226 leukemia. The experiment can be described thus: NCI-60 one-dose screen, 48 h (100 = growth as untreated, 0 = no growth, -100 = all killed). Conditions: 10 µM unless noted. As to the method:
Growth inhibition of the RPMI-8226 human tumor cell line is measured as a screen for anti-cancer activity. Cells are grown in 96 well plates and exposed to the test compound for 48 hours. Compounds are tested at a single concentration, which is 10^-5 M for most compounds. The reported endpoint is percent growth (GI% or GIPRCNT), where numbers from 0 - 100% represent growth inhibition, and numbers from -100% - 0 represent cell death. For example, a value of 40 represents 60% growth inhibition. A value of 0 means no net growth occurred over the course of the experiment. A value of -40 indicates 40% of cells at the beginning of the experiment died by the end of the experiment. A value of -100 means all cells are dead at the end of the experiment.
NCI-60 Human Tumor Cell Lines Screen was performed using the standard one-dose NCI protocol, which is described in more detail at https://dtp.cancer.gov/discovery_development/nci-60/default.htm.
Compounds with GIPRCNT values below 10 were considered active. Activity score was based on GIPRCNT using the following formula: […]
Score is 0 for GIPRCNT values of 100 or above, 50 for GIPRCNT values of 0, and 100 for GIPRCNT values of -100.
As to `O=C1/C(=C/c2ccccc2Br)COc2ccc(O)c(O)c21`, the growth is 1.07% (active).
Consider `CN1CCN(c2ccc(NC(=O)c3cncnc3Nc3ccc(OCc4ccccn4)c(Cl)c3)cc2)CC1`, for which the growth was 23.3%.
For the compound `COc1ccc(-c2nnc(-c3ccc4c(c3)nc(-c3ccncc3)n4C3CCCCC3)o2)cc1`, the growth was 34.1%.
To `C=C1C(=O)O[C@H]2[C@H]1CC/C(COC(=O)NCc1ccc(Cn3c(=O)sn(CCI)c3=O)cc1)=C\CC[C@@]1(C)O[C@@H]21` belongs 29.1%.
To `CCCCCCCCCCCCCCCCCCOc1ccccc1CC(=O)NCC[N+]1(C)CCCC1` belongs 52.7%; to `O=Cc1ccc([N+](=O)[O-])s1`, 94.6%; to `O=c1oc2ccc([N+](=O)[O-])cc2cc1Br`, 107%.
To `Brc1c2c(c(Br)c3ccccc13)CCCC2` belongs 100%; to `O=C1/C(=C/c2ccc(-c3ccc(Br)cc3)o2)SC(=S)N1CCc1ccc(O)cc1`, 75.7%.
As for `CCCCCCCCn1ccc2cc(NC(=O)CN3CCN(c4nc(C)cc(Cl)n4)CC3)ccc21`, the growth was 99.3%.
To `Cc1ccc(Sc2nnc(/N=C3\C(=O)Nc4ccccc43)s2)cc1` belongs 94.8%; to `CN1CCN(C(=O)OCc2ccc3c(Cl)cc(Cl)c(O)c3n2)CC1`, 42%.
To `O=C1c2c(c3c4ccc(Br)cc4oc3c3[nH]c4ccccc4c23)C(=O)N1O` belongs 3.91% (active).
The same measure for `CCn1c(SCC(=O)c2ccc(Br)cc2)nnc1-c1ccncc1`: 103%; for `N#Cc1c(-c2ccc(Cl)cc2)nc(SCC(=O)NC2=NN=C(c3ccccc3)CS2)[nH]c1=O`: 73.5%.
Consider `C=C(C)[C@@H]1CC[C@]2(C(=O)O)CC[C@]3(C)[C@H](CC[C@@H]4[C@@]5(C)C[C@@H](Cc6cn(CCO[C@@H]7O[C@H](COC(C)=O)[C@H](OC(C)=O)[C@H](OC(C)=O)[C@H]7OC(C)=O)nn6)[C@H](O)C(C)(C)[C@@H]5CC[C@]43C)[C@@H]12`, for which the growth is 38.3%.
Regarding `N#CC1=C(c2ccc(Cl)cc2)Nc2c(c(-c3ccc(Cl)cc3)nn2-c2ccccc2)C12C(=O)Nc1ccc(Cl)cc12` (stereo not given), the growth was 27.9%.
The same measure for `C=C(C)[C@@H]1CC[C@]2(C(=O)OC)CC[C@]3(C)[C@H](CC[C@@H]4[C@@]5(C)C/C(=C/NC(N)=S)C(=O)C(C)(C)[C@@H]5CC[C@]43C)[C@@H]12`: 69.6%.
Regarding `CC(=O)Nc1nc2ccc(NS(=O)(=O)c3cccc4c(N(C)C)cccc34)cc2[nH]1`, the growth was 43.3%.
The same measure for `Cc1ccc(-c2nc3nc(-c4ccccc4)nc(N4CCNCC4)c3o2)cc1`: -61.5% (active).
To `Cc1ccc(Cc2cnc(NC(=O)c3cc(Br)cs3)s2)cc1` belongs 53.2%; to `COc1ccc(/C=N/NC(=O)CCN2c3ccccc3Sc3ccccc32)cc1`, 94%.
To `COc1cc(CNS(=O)(=O)c2ccc(C)cc2)ccc1OCc1cn(-c2ccc(Br)cc2)nn1` belongs 87.2%.
Regarding `O=C(Nc1cc(Cl)ccc1O)c1ccc(Nc2ccnc(C(F)(F)F)c2)cc1`, the growth is -6.66% (active).
To `C=CCn1c(SCC(=O)NCc2cc(C)c(O)c(C)c2)nc2ccc(Cl)cc2c1=O` belongs -100% (active).
Consider `N#Cc1nc(-c2ccccc2)oc1S(=O)(=O)N1CCOCC1`, for which the growth is 76.5%.
The same measure for `COC(=O)c1c2c(c(C)[n+]([O-])c1C)C(=O)C(NCc1ccc(Cl)cc1)=CC2=O`: 69.8%; for `COP(=O)(OC)C(C)(C)CC(=O)CC(C#N)(C#N)C(C#N)C#N`: 87.8%; for `CCCCNC(=O)Oc1ccc(/C(=C(/CC)Cc2ccccc2)c2ccc(OCCN3CCCCCC3)cc2)cc1`: -27.6% (active).
The same measure for `CC(C)CCNC(=O)Cn1cccc(NC(=O)OCc2ccccc2)c1=O`: 92.6%; for `COc1ccc(OC)c(C(=O)/C=C/c2cc3c(c(OC)c2OC)OCO3)c1`: 6.09% (active).
The same measure for `O=C(/C=C(/C=C/c1cccc2[nH]ccc12)OB(F)F)/C=C/c1cccc2[nH]ccc12`: -31.5% (active); for `O=C(c1ccc(-c2ccccc2)cc1)c1ccc([N+](=O)[O-])cc1`: 66.1%; for `c1ccc(CNc2c3ccccc3nc3ccccc23)cc1`: 7.65% (active).
Consider `N#C/C(=C/c1ccc([N+](=O)[O-])cc1)n1nnc2cc(F)c(F)cc21`, for which the growth is -18.7% (active).
On to `COc1ccc(N2CCC(=O)NC2=S)cc1`, for which the growth was 105%.
For `COc1cc(-c2cc(-c3cccs3)c(C#N)c(N3CCOCC3)n2)cc(OC)c1OC`, the growth was 44.2%.
The same measure for `CCCCN[C@H]1CC[C@@]2(C)[C@@H](CC[C@@]3(C)[C@H]2[C@H](O)C[C@H]2/C(=C(\CCC=C(C)C)C(=O)OC)[C@@H](OC(C)=O)C[C@@]23C)[C@@H]1C`: 95.9%.
As to `CN(C)CCNC(=O)c1cccc(-c2cnc3ccc(-c4ccc5c(c4)OCO5)nn23)c1`, the growth is 75.8%.
To `O=C1/C(=C/c2ccc(Cl)cc2)COc2ccc(O)cc21` belongs -31.8% (active).
